# Source: the supplement of paper PMC13380429
# What was measured:
# [1] = tested on: Vero E6 infected with SARS-CoV-2; experiment: morphology score (similarity to uninfected cells); higher = more like uninfected cells; details: 24 h
# [2] = tested on: Vero E6 infected with SARS-CoV-2; experiment: SARS-CoV-2 infection rate relative to infected DMSO; higher = more infection, active = 60 or less; details: 24 h
Compound,morphology score [1],SARS-CoV-2 infection rate [2]
CCCCc1cc2ccccc2c(OCCN(C)C)n1 [dimethisoquin] (10 µM),0.41,71.5% (inactive)
Cc1cccc(C)c1OCC(=O)N[C@@H](Cc1ccccc1)[C@@H](O)C[C@H](Cc1ccccc1)NC(=O)[C@H](C(C)C)N1CCCNC1=O [lopinavir] (10 µM),0.184,105% (inactive)
N#Cc1c(O)c2c(-c3ccc(-c4ccccc4O)cc3)csc2[nH]c1=O (10 µM),0.0882,106% (inactive)
CCCCC1(COC(=O)CCC(=O)O)C(=O)N(c2ccccc2)N(c2ccccc2)C1=O [suxibuzone] (10 µM),0.183,94.5% (inactive)
O[C@H]1CC[C@H](Nc2nc(-c3ccccc3)nc3[nH]ccc23)CC1 (10 µM),0.409,93% (inactive)
CCCCCCCCCCCCCCCC(=O)C(F)(F)F (10 µM),0.158,97% (inactive)
CCCN1CCCC[C@H]1C(=O)Nc1c(C)cccc1C [ropivacaine] (10 µM),0.0192,104% (inactive)
Cn1c(=O)c2c(ncn2C)n(C)c1=O [caffeine] (10 µM),-0.174,113% (inactive)
O=C(Nc1ccc(Cl)cc1)Nc1cccc(-c2cccc(N3CCCC3)n2)c1 (10 µM),0.00797,92.5% (inactive)
O=C(OCCN1CCOCC1)C1(c2ccccc2)CCCCC1 (10 µM),-0.00229,106% (inactive)
C[C@]12CC[C@H](O)C[C@H]1CC[C@@H]1[C@@H]2CC[C@]2(C)[C@@H](c3ccc(=O)oc3)C[C@H]3O[C@]132 [resibufogenin] (10 µM),-0.241,110% (inactive)
C=C1/C(=C\C=C2/CCC[C@]3(C)[C@@H]([C@H](C)/C=C/[C@H](C)C(C)(C)O)CC[C@@H]23)C[C@@H](O)C[C@@H]1O [ercalcitriol] (10 µM),0.0324,97.5% (inactive)
CC1(C)S[C@@H]2[C@H](NC(=O)C(C(=O)O)c3ccccc3)C(=O)N2[C@H]1C(=O)O (some centres not stated) [carbenicillin] (10 µM),0.0766,104% (inactive)
CC(Cc1ccc(O)cc1)NCC(O)c1cc(O)cc(O)c1 (configuration not stated) [fenoterol] (10 µM),-0.0121,106% (inactive)
CCOC(N)=O [urethane] (10 µM),-0.0716,106% (inactive)
C[C@]12CCC(=O)C(O)=C1CC[C@@H]1[C@@H]2CC[C@]2(C)C(=O)CC[C@@H]12 [formestane] (10 µM),-0.134,115% (inactive)
CC1(C)C(=O)N(CCN2CCC(C(=O)c3ccc(F)cc3)CC2)c2ccccc21 (10 µM),-0.158,110% (inactive)
CC(C)C[C@H](NC(=O)[C@H](Cc1ccccc1)NC(=O)c1cnccn1)B(O)O [bortezomib] (10 µM),-0.0961,96.5% (inactive)
O=c1[nH]cc(F)c(=O)[nH]1 [5-fluorouracil] (0.833333 µM),0.0377,102% (inactive)
CCCCCCCCCCC(C)(C)C(=O)Nc1c(OC)cc(OC)cc1OC (10 µM),-0.024,111% (inactive)
Oc1ccc2c3c1O[C@H]1c4[nH]c5c(c4C[C@@]4(O)[C@@H](C2)N(CC2CC2)CC[C@]314)C[C@@]1(O)[C@H]2Cc3ccc(O)c4c3[C@@]1(CCN2CC1CC1)[C@H]5O4 [nor-binaltorphimine] (10 µM),-0.0703,114% (inactive)
CC(C)Oc1cccc(CC(=O)N2CCC[C@](CC[N+]34CCC(c5ccccc5)(CC3)CC4)(c3ccc(Cl)c(Cl)c3)C2)c1 (10 µM),0.0196,110% (inactive)
CCCCCCCCCCCCC/C=C/[C@@H](O)[C@@H](N)CO[P@](=O)(O)OCC[N+](C)(C)C [sphingosylphosphorylcholine] (10 µM),0.000181,112% (inactive)

Compound,morphology score [1],SARS-CoV-2 infection rate [2]
Cn1cnc2c(F)c(Nc3ccc(Br)cc3F)c(C(=O)NOCCO)cc21 [binimetinib] (0.833333 µM),-0.00339,110% (inactive)
CN[C@@H](C)[C@H](O)c1ccccc1 [ephedrine] (10 µM),-0.038,106% (inactive)
CC(C)(C)c1ccc(O)cc1 [4-tert-butylphenol] (10 µM),0.0892,110% (inactive)
C[C@@H]1O[C@@H](O[C@@H]2[C@@H](O)[C@H](OCCc3ccc(O)c(O)c3)O[C@H](CO)[C@H]2OC(=O)/C=C/c2ccc(O)c(O)c2)[C@H](O)[C@H](O)[C@H]1O [verbascoside] (10 µM),0.0986,104% (inactive)
Nc1ccc(S(N)(=O)=O)cc1 [sulfanilamide] (10 µM),0.0892,103% (inactive)
Cc1cc(C)cc(C(=O)N(C)[C@H](Cc2ccc(-c3ccccc3)cc2)C(=O)N[C@@H](Cc2c[nH]c3ccccc23)C(=O)O)c1 (10 µM),0.0271,95% (inactive)
Cc1ccc(Oc2ccccc2-c2csc(N=C3NCCCN3)n2)c(C)c1 [abafungin] (10 µM),0.0754,100% (inactive)
C=CC(N)CCC(=O)O (configuration not stated) [vigabatrin] (10 µM),0.188,99.5% (inactive)
Cc1cnc(CNC(=O)c2c(=O)c3ccc(N4CCCN(C)CC4)nc3n3c2sc2ccccc23)cn1 (0.833333 µM),0.0323,109% (inactive)
CC1=CC(=O)c2ccccc2C1=O [menadione] (10 µM),0.144,91% (inactive)
COc1cc2c(NC3CCN(C)CC3)nc(N3CCCN(C)CC3)nc2cc1OCCOCCN(C)C (10 µM),0.108,110% (inactive)
c1ccc(C2CN3CCSC3=N2)cc1 (configuration not stated) [tetramisole] (10 µM),0.191,104% (inactive)
"C1CCC2(CC1)CCNCC2 [4,4-pentamethylenepiperidine] (10 µM)",-0.0731,104% (inactive)
O=C(NCC1(N2CCN(c3ccccc3)CC2)CCOCC1)c1cccnc1Sc1ccccc1 (10 µM),-0.047,112% (inactive)
C[C@@H](O)[C@H]1C(=O)N2C(C(=O)O)=C([C@H]3CCCO3)S[C@H]12 [faropenem] (10 µM),0.121,92.5% (inactive)
CC(C)[C@@H]1CC[C@@H](C)C[C@H]1O [levomenthol] (10 µM),-0.181,108% (inactive)
COc1ccc2ccc(=O)oc2c1CC=C(C)C [osthol] (10 µM),0.243,107% (inactive)
"CCCCC/C=C\C=C\CCCCCCCCC(=O)O [trans-10,cis-12-conjugated-linoleic-acid] (10 µM)",0.0778,104% (inactive)
CC1(C)[C@H](C(=O)O)N2C(=O)C[C@H]2S1(=O)=O [sulbactam] (10 µM),0.0596,113% (inactive)
CCCCCCCCCCCCCCCCCCCCCC(=O)O (10 µM),0.0564,108% (inactive)
CCN(CC)C(=O)N1CCN(C)CC1 [diethylcarbamazine] (10 µM),0.035,104% (inactive)
COc1cc2nc(C3CC3)nc(N3CCN(c4ccccc4OC)CC3)c2cc1OC (0.833333 µM),0.157,99% (inactive)
O=[N+]([O-])c1ncc[nH]1 [azomycin-(2-nitroimidazole)] (10 µM),-0.138,105% (inactive)
